From PubChem BioAssay (NCATS)
Inconclusive results are not listed. Active and inactive are the calls of the source. Calls come from the whole dose curve; as a rule, active = well fitted inhibition curve with a large enough effect; inconclusive = small, poorly fitted or top-dose-only effect; inactive = no such curve, though single readings can be large or run the other way.

Assay: qHTS Screen of the MIPE 4.0 Collection Against Ewings Sarcoma (TC32) (AID 1259256); note: nearly all actives have a fitted effect of over 45% in size;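 for viability (percent of control): 100% = DMSO-treated cells and 0% = medium-only wells without cells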
Conditions: TC32 Ewing sarcoma viability, CellTiter-Glo, 48 h; series mostly up to 45.8 µM; viability (percent of control): at the top concentration
Procedure, shortened: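 Here, cells in 5% FBS RPMI were exposed for two days (48 h) to compound dilutions added four hours after plating. ATP-based CellTiter-Glo luminescence measured viability, normalized to vehicle and no-cell blanks.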
Potency is the fitted concentration of half-maximal effect.

Row | Structure (SMILES) | viability (percent of control) | Potency
1 | CC(=O)C1=C(O)C=C2Oc3c(C(C)=O)c(O)c(C)c(O)c3C2(C)C1=O (centres undefined) | 134% (inactive) | –
2 | CCCCCCCCCCCCCCCC(=O)OC[C@@H](NC(=O)C(Cl)Cl)[C@H](O)c1ccc([N+](=O)[O-])cc1 | 133% (inactive) | –
3 | CCCNC(=O)[C@H]1O[C@H]1C(=O)N[C@H](C(=O)N1CCC[C@@H]1C(=O)OC)C(C)CC (some centres undefined) | – | 5.26 µM (active)
4 | O=C(O)C=Cc1ccc(Cn2ccnc2)cc1 | 145% (inactive) | –
5 | CN1CCCN(C(=O)c2cccc(-c3ccc(C=C4C(=O)Nc5ccc(Cl)cc54)o3)c2)CC1 | – | 18.7 µM (active)
6 | N#Cc1ccc(COC[C@H]2O[C@@H](n3c(NCc4ccc(Cl)c(Cl)c4)nc4c(N)ncnc43)[C@@H](O)[C@@H]2O)cc1 | – | 5.26 µM (active)
7 | N#CC(=Cc1ccc(O)c(O)c1)C(=O)NCc1ccccc1 | – | 20.9 µM (active)
8 | O=C(O)c1ccc(Nc2ncc3c(n2)-c2ccc(Cl)cc2C(c2c(F)cccc2F)=NC3)cc1 | – | 0.59 µM (active)
9 | O=c1[nH]c(=O)n([C@H]2C[C@@H](O)[C@@H](CO)O2)cc1C=CBr | 124% (inactive) | –
10 | COC1=C2C[C@@H](C)C[C@H](OC)[C@@H](O)[C@@H](C)C=C(C)[C@H](OC(N)=O)[C@@H](OC)C=CC=C(C)C(=O)NC(=CC1=O)C2=O | – | 0.296 µM (active)
11 | CC(=O)O[C@]1(C(C)=O)CC[C@H]2[C@@H]3C=C(C)C4=CC(=O)CC[C@]4(C)[C@@H]3CC[C@@]21C | – | 5.26 µM (active)
12 | CC(=O)ON=C1C(c2c(O)[nH]c3cc(Br)ccc23)=Nc2ccccc21 | – | 7.43 µM (active)
13 | CC1(C)[C@H](O[C@H]2O[C@H](C(=O)O)[C@@H](O)[C@H](O)[C@H]2O[C@@H]2O[C@H](C(=O)O)[C@@H](O)[C@H](O)[C@H]2O)CC[C@@]2(C)[C@H]1CC[C@]1(C)[C@H]2C(=O)C=C2[C@H]3C[C@@](C)(C(=O)O)CC[C@]3(C)CC[C@]21C | 134% (inactive) | –
14 | CCCNS(=O)(=O)Nc1ncnc(OCCOc2ncc(Br)cn2)c1-c1ccc(Br)cc1 | 119% (inactive) | –
15 | CS(=O)(=O)N1CCc2c(-c3cnc(N)nc3)nc(N3CCOCC3)nc21 | – | 0.296 µM (active)
16 | FC(F)c1nc2ccccc2n1-c1nc(N2CCOCC2)nc(N2CCOCC2)n1 | – | 0.118 µM (active)
17 | CC(C)(C)c1nc2c3cc[nH]c(=O)c3c3cc(F)ccc3c2[nH]1 | – | 4.18 µM (active)
18 | C=Cc1c(C)c2cc3nc(cc4[nH]c(cc5nc(cc1[nH]2)C(C)=C5CCC(=O)O)c(CCC(=O)OC)c4C)[C@@]1(C)C3=CC=C(C(=O)OC)[C@H]1C(=O)OC | – | 0.0743 µM (active)
19 | CCc1ccc(C(=O)Nc2cc(CN3CCN(C)CC3)cc(C(F)(F)F)c2)cc1C#Cc1cnc2ccnn2c1 | – | 14.8 µM (active)
20 | CCNC(=O)Nc1ccc(-c2nc3c(c(N4CCOC[C@H]4C)n2)CCN(C2COC2)C3)cc1 | – | 0.935 µM (active)

Row | Structure (SMILES) | viability (percent of control) | Potency
21 | COC(=O)[C@@H]1CC2=CC(=O)CC[C@]2(C)[C@@]23O[C@@H]2C[C@@]2(C)[C@H](CC[C@@]24CCC(=O)O4)[C@@H]13 | 118% (inactive) | –
22 | COc1ccc2cc([S+]([O-])Cc3ncc(C)c(OC)c3C)nc2c1 | 109% (inactive) | –
23 | C[N+]1(C)[C@@H]2C[C@@H](OC(=O)C(O)(c3cccs3)c3cccs3)C[C@H]1[C@@H]1O[C@@H]12 | 117% (inactive) | –
24 | CC(=O)O[C@H]1C[C@@H]2CC[C@H]3[C@H]4C[C@H]([N+]5(C)CCCCC5)[C@@H](OC(C)=O)[C@@]4(C)CC[C@@H]3[C@@]2(C)C[C@H]1[N+]1(C)CCCCC1 | – | 2.35 µM (active)
25 | c1cc(N[C@@H]2CCNC2)nc(-c2cnc3ccc(-c4cn[nH]c4)cn23)c1 | – | 23.5 µM (active)
26 | CN[C@H](CC(C)C)C(=O)N[C@H]1C(=O)N[C@@H](CC(N)=O)C(=O)N[C@@H]2C(=O)N[C@H]3C(=O)N[C@H](C(=O)N[C@H](C(=O)O)c4cc(O)cc(O)c4-c4cc3ccc4O)[C@H](O)c3ccc(c(Cl)c3)Oc3cc2cc(c3O[C@@H]2O[C@H](CO)[C@@H](O)[C@H](O)[C@@H]2O[C@H]2C[C@](C)(N)[C@H](O)[C@H](C)O2)Oc2ccc(cc2Cl)[C@H]1O | 115% (inactive) | –
27 | CCN1CCN(C(=O)N[C@H](C(=O)N[C@@H]2C(=O)N3C(C(=O)O)=C(CSc4nnnn4C)CS[C@@H]23)c2ccc(O)cc2)C(=O)C1=O | 119% [at 15.3 µM] (inactive) | –
28 | COc1cc(CCc2cc(NC(=O)c3ccc(N4C[C@@H](C)N[C@@H](C)C4)cc3)n[nH]2)cc(OC)c1 | – | 13.2 µM (active)
29 | Cc1cnn(C)c1C(=O)Nc1cc(Nc2ccc3c(C=Cc4ccccn4)n[nH]c3c2)ccc1F | – | 20.9 µM (active)
30 | COc1cc2ncnc(Nc3cccc(Br)c3)c2cc1OC | – | 0.833 µM (active)
31 | CCOC(=O)N1CCN([N+]([O-])=NOc2ccc([N+](=O)[O-])cc2[N+](=O)[O-])CC1 | – | 3.72 µM (active)
32 | COc1cc(C)c(Sc2cnc(NC(=O)c3ccc(CNC(C)C(C)(C)C)cc3)s2)cc1C(=O)N1CCN(C(C)=O)CC1 (centres undefined) | – | 2.96 µM (active)
33 | CNC(=O)Nc1ccc(-c2nc(N3CC4CCC(C3)O4)c3cnn(C4CCC5(CC4)OCCO5)c3n2)cc1 | – | 0.0074 µM (active)
34 | COc1cc(C)c(C=CC(C)=CC=CC(C)=CC(=O)O)c(C)c1C | 133% (inactive) | –
35 | C=CC(=O)Nc1cc(NC(=O)c2ccc(C)c(NC(=O)c3ccno3)c2)cc(C(F)(F)F)c1 | – | 23.5 µM (active)
36 | COc1cc(C(=O)NC2CCN(C)CC2)ccc1Nc1ncc2c(n1)N(C1CCCC1)CCC(=O)N2C(C)C | – | 2.35 µM (active)
37 | Oc1ccc([C@@H]2Oc3ccc(O)cc3[C@@H]3CCC[C@@H]32)cc1 | – | 9.35 µM (active)
38 | Nc1ncn([C@@H]2O[C@H](CO)[C@@H](O)[C@@H]2O)c(=O)n1 | – | 4.69 µM (active)
39 | NC1=N[C@H]2[C@H](CS[C@H]2CCCCC(=O)O)N1 | 134% [at 23.2 µM] (inactive) | –
